Results: PubChem BioAssay (NCATS)
Results filed as inconclusive are left out. A number with no mark means an inactive call. Calls come from the whole dose curve.

Assay: Cell Viability - MRC5 (AID 434);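 note: cells exposed to compound for 40 hours at 37 °C; potency reflects cytotoxicity seen as loss of intracellular ATP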
Conditions: MRC5 lung fibroblast viability, qHTS
In short: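 AC50 values come from Hill-equation fits of intracellular ATP loss, measured by CellTiter-Glo luminescence. Normal lung fibroblasts (MRC5) had 40 hr compound treatment at 37 C, normalized between DMSO and 100 uM tamoxifen.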
Potency is the fitted concentration of half-maximal effect.

Q: Which Potency does the source give for `O=C(O)c1c(Cl)cccc1Cl` here?
A: > 92 µM

Q: For `CC(=O)CC(C)C`, which Potency is on record?
A: > 92 µM

Q: Which Potency does the source give for `NC(=O)/N=N/C(N)=O` here?
A: > 92 µM

Q: For `O=C(Cl)c1cccc([N+](=O)[O-])c1`, which Potency is on record?
A: > 92 µM

Q: For `CCCCC(=O)N(C)C`, which Potency is on record?
A: > 92 µM

Q: Which Potency does the source give for `CSCCC=O` here?
A: > 92 µM

Q: Which Potency does the source give for `CCCCC(C=O)CC` (stereo not drawn) here?
A: > 92 µM

Q: For `O=Cc1cccc(Br)c1`, which Potency is on record?
A: > 92 µM

Q: Which Potency does the source give for `C=CCn1c(=O)n(CC=C)c(=O)n(CC=C)c1=O` here?
A: > 92 µM

Q: With `CCOc1cc(OCC)c(C(C)=O)cc1OCC` as the compound, how does the Potency read?
A: > 92 µM

Q: For `CCC(C)=O`, which Potency is on record?
A: > 92 µM

Q: With `O=C1OC(=O)c2c(Cl)c(Cl)c(Cl)c(Cl)c21` as the compound, how does the Potency read?
A: > 92 µM

Q: Which Potency does the source give for `CC=O` here?
A: > 92 µM

Q: For `CCOc1ccccc1N`, which Potency is on record?
A: > 92 µM

Q: For `Cc1ccc(C(C)(C)C)cc1`, which Potency is on record?
A: > 92 µM

Q: For `CC(N)CN` (stereo not drawn), which Potency is on record?
A: > 92 µM

Q: Which Potency does the source give for `O=C1CCC(=O)O1` here?
A: > 92 µM

Q: Which Potency does the source give for `O=[N+]([O-])c1ccc(NCCO)c(OCCO)c1` here?
A: > 92 µM

Q: For `ClCCl`, which Potency is on record?
A: > 92 µM

Q: For `Cc1ccc(C)o1`, which Potency is on record?
A: > 92 µM

Q: For `NC(=S)NNC(N)=S`, which Potency is on record?
A: > 92 µM

Q: Which Potency does the source give for `Clc1ccc(Cl)c(Cl)c1Cl` here?
A: > 92 µM

Q: For `O=C(Cl)c1ccccc1[N+](=O)[O-]`, which Potency is on record?
A: > 92 µM

Q: With `Nc1cccc(N)c1` as the compound, how does the Potency read?
A: > 92 µM

Q: With `CC(C)=C1CCC(C)CC1=O` (stereo not drawn) as the compound, how does the Potency read?
A: > 92 µM

Q: With `Nc1ccc(F)cc1F` as the compound, how does the Potency read?
A: > 92 µM

Q: For `COC(=O)CCC(=O)OC`, which Potency is on record?
A: > 92 µM

Q: For `CCc1ccccc1`, which Potency is on record?
A: > 92 µM

Q: For `CC(=O)OCCC(C)C`, which Potency is on record?
A: > 92 µM

Q: With `C[C@@H]1CC2(OC3C[C@@]4(C)C5=CC[C@H]6C(C)(C)C(O[C@@H]7OC[C@@H](O)[C@H](O)[C@H]7O)CC[C@@]67C[C@@]57CC[C@]4(C)C31)OC(O)C1(C)OC21` (stereo partly drawn) as the compound, how does the Potency read?
A: > 92 µM

Q: For `CC(=O)Nc1ccc(N)cc1`, which Potency is on record?
A: > 92 µM

Q: With `CN(C)c1cccc(O)c1` as the compound, how does the Potency read?
A: > 92 µM

Q: For `Nc1ccccc1S(=O)(=O)O`, which Potency is on record?
A: > 92 µM

Q: With `C=CCOC(=O)CCCCCCCC` as the compound, how does the Potency read?
A: > 92 µM

Q: With `CC(=O)CCc1ccccc1` as the compound, how does the Potency read?
A: > 92 µM

Q: With `c1ccsc1` as the compound, how does the Potency read?
A: > 92 µM

Q: Which Potency does the source give for `NC(=O)c1ccccc1[N+](=O)[O-]` here?
A: > 92 µM

Q: With `O=C(O)/C=C/C(=O)O` as the compound, how does the Potency read?
A: > 92 µM

Q: For `O=C(O)c1ccc(CO)o1`, which Potency is on record?
A: > 92 µM

Assay: Cell Viability - SK-N-SH (AID 435);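 note: compound exposure lasted 40 h at 37 °C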
Conditions: SK-N-SH neuroblastoma cell viability qHTS
In short: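 Human neuroblastoma line, 40 h exposure at 37 °C, ATP quantified via luciferase luminescence; DMSO and 100 uM tamoxifen define 0 and 100% inhibition for AC50 fitting.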

Q: For `O=C(O)c1c(Cl)cccc1Cl`, which Potency is on record?
A: > 92 µM

Q: With `CC(=O)CC(C)C` as the compound, how does the Potency read?
A: > 92 µM

Q: Which Potency does the source give for `NC(=O)/N=N/C(N)=O` here?
A: > 92 µM

Q: With `O=C(Cl)c1cccc([N+](=O)[O-])c1` as the compound, how does the Potency read?
A: > 92 µM

Q: Which Potency does the source give for `CCCCC(=O)N(C)C` here?
A: > 92 µM

Q: For `CSCCC=O`, which Potency is on record?
A: > 92 µM

Q: For `CCCCC(C=O)CC` (stereo not drawn), which Potency is on record?
A: > 92 µM

Q: With `O=Cc1cccc(Br)c1` as the compound, how does the Potency read?
A: > 92 µM

Q: With `C=CCn1c(=O)n(CC=C)c(=O)n(CC=C)c1=O` as the compound, how does the Potency read?
A: > 92 µM

Q: For `CCOc1cc(OCC)c(C(C)=O)cc1OCC`, which Potency is on record?
A: > 92 µM

Q: For `CCC(C)=O`, which Potency is on record?
A: > 92 µM

Q: With `O=C1OC(=O)c2c(Cl)c(Cl)c(Cl)c(Cl)c21` as the compound, how does the Potency read?
A: > 92 µM

Q: Which Potency does the source give for `CC=O` here?
A: > 92 µM

Q: With `CCOc1ccccc1N` as the compound, how does the Potency read?
A: > 92 µM

Q: With `Cc1ccc(C(C)(C)C)cc1` as the compound, how does the Potency read?
A: > 92 µM

Q: With `CC(N)CN` (stereo not drawn) as the compound, how does the Potency read?
A: > 92 µM

Q: With `O=C1CCC(=O)O1` as the compound, how does the Potency read?
A: > 92 µM

Q: Which Potency does the source give for `O=[N+]([O-])c1ccc(NCCO)c(OCCO)c1` here?
A: > 92 µM

Q: Which Potency does the source give for `ClCCl` here?
A: > 92 µM

Q: With `Cc1ccc(C)o1` as the compound, how does the Potency read?
A: > 92 µM

Q: For `NC(=S)NNC(N)=S`, which Potency is on record?
A: > 92 µM

Q: With `Clc1ccc(Cl)c(Cl)c1Cl` as the compound, how does the Potency read?
A: > 92 µM

Q: With `O=C(Cl)c1ccccc1[N+](=O)[O-]` as the compound, how does the Potency read?
A: > 92 µM

Q: With `Nc1cccc(N)c1` as the compound, how does the Potency read?
A: > 92 µM

Q: For `CC(C)=C1CCC(C)CC1=O` (stereo not drawn), which Potency is on record?
A: > 92 µM

Q: For `Nc1ccc(F)cc1F`, which Potency is on record?
A: > 92 µM

Q: With `COC(=O)CCC(=O)OC` as the compound, how does the Potency read?
A: > 92 µM

Q: Which Potency does the source give for `CCc1ccccc1` here?
A: > 92 µM

Q: For `CC(=O)OCCC(C)C`, which Potency is on record?
A: > 92 µM

Q: For `C[C@@H]1CC2(OC3C[C@@]4(C)C5=CC[C@H]6C(C)(C)C(O[C@@H]7OC[C@@H](O)[C@H](O)[C@H]7O)CC[C@@]67C[C@@]57CC[C@]4(C)C31)OC(O)C1(C)OC21` (stereo partly drawn), which Potency is on record?
A: > 92 µM

Q: Which Potency does the source give for `CC(=O)Nc1ccc(N)cc1` here?
A: > 92 µM

Q: For `CN(C)c1cccc(O)c1`, which Potency is on record?
A: > 92 µM

Q: With `Nc1ccccc1S(=O)(=O)O` as the compound, how does the Potency read?
A: > 92 µM

Q: Which Potency does the source give for `C=CCOC(=O)CCCCCCCC` here?
A: > 92 µM

Q: Which Potency does the source give for `CC(=O)CCc1ccccc1` here?
A: > 92 µM

Q: Which Potency does the source give for `c1ccsc1` here?
A: > 92 µM

Q: With `NC(=O)c1ccccc1[N+](=O)[O-]` as the compound, how does the Potency read?
A: > 92 µM

Q: With `O=C(O)/C=C/C(=O)O` as the compound, how does the Potency read?
A: > 92 µM

Q: For `O=C(O)c1ccc(CO)o1`, which Potency is on record?
A: > 92 µM
